PubChem BioAssay (Tox21)
Inconclusive results are not listed. The source made the active and inactive calls. Unless noted, calls follow the shape of the dose curve; as a rule, active = well fitted curve in the direction sought with a large enough effect in the repeat runs; inconclusive = weak or mixed curves; inactive = no such curve, though single readings can be large; an effect the other way counts as inactive or inconclusive.

What was measured:
[1] = qHTS assay to identify aromatase inhibitors - cell viability counter screen (AID 743084);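 also: cells stimulated with testosterone during compound exposure; nearly all actives have a fitted effect of over 55% in size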
[2] = target: Aryl hydrocarbon receptor (Homo sapiens) (UniProt P35869); experiment: qHTS assay to identify small molecule that activate the aryl hydrocarbon receptor (AhR) signaling pathway (AID 743085);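 also: HG2L7.5c1 human HepG2 liver cells with stably integrated DRE-driven firefly reporter; series mostly up to about 70 µM; nearly all actives have a fitted effect of over 15% in size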
Aryl hydrocarbon receptor (Homo sapiens), sequence (P35869 whole entry, looked up): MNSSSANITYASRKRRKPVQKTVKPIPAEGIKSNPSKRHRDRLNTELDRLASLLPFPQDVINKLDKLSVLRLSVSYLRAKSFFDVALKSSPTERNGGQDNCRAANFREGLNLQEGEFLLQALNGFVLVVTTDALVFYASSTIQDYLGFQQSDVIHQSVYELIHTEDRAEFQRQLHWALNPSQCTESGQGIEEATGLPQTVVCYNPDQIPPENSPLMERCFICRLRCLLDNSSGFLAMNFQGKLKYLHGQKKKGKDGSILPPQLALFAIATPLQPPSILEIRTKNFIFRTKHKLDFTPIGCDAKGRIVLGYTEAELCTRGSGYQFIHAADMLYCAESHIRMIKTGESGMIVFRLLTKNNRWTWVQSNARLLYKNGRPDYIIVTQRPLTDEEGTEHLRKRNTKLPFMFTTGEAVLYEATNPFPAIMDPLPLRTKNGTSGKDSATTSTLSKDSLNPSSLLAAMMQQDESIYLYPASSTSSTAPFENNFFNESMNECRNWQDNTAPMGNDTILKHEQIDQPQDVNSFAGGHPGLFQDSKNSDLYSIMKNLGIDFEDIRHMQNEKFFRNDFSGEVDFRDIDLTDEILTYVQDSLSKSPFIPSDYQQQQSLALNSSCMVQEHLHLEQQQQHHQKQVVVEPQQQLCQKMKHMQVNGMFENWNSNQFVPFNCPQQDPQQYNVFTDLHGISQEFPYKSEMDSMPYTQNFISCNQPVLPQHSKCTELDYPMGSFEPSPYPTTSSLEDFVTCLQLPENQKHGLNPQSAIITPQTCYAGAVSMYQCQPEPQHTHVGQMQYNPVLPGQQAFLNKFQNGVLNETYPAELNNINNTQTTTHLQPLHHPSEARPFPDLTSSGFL
In short: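 HepG2 cells (HG2L7.5c1) stably carrying a firefly luciferase reporter driven by 20 dioxin responsive elements were exposed to compound for 24 h at 37C after a 5 h settling period; luminescence rise (ONE-Glo) indicated activation.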

[3] = qHTS assay to identify small molecule that activate the aryl hydrocarbon receptor (AhR) signaling pathway - cell viability counter screen (AID 743086);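 also: HepG2 liver cells carrying the AhR DRE luciferase reporter; series mostly up to about 70 µM; nearly all actives have a fitted effect of over 45% in size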
In short: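 HepG2-AhR-luc (HG2L7.5c1) cells, 4000/well, treated 24 h at 37 C with compound; viability measured as CellTiter-Fluor fluorescence after 30 min in the same wells as the luciferase read.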

[4] = target: Peroxisome proliferator-activated receptor gamma (Homo sapiens) (UniProt P37231); experiment: qHTS assay to identify small molecule agonists of the peroxisome proliferator-activated receptor gamma (PPARg) signaling pathway (AID 743094; active = well fitted activation curve with a large enough effect in the signal ratio in the repeat runs, not every such curve was filed as active; the % refers to the signal ratio)
Peroxisome proliferator-activated receptor gamma (Homo sapiens), sequence (P37231 whole entry, looked up): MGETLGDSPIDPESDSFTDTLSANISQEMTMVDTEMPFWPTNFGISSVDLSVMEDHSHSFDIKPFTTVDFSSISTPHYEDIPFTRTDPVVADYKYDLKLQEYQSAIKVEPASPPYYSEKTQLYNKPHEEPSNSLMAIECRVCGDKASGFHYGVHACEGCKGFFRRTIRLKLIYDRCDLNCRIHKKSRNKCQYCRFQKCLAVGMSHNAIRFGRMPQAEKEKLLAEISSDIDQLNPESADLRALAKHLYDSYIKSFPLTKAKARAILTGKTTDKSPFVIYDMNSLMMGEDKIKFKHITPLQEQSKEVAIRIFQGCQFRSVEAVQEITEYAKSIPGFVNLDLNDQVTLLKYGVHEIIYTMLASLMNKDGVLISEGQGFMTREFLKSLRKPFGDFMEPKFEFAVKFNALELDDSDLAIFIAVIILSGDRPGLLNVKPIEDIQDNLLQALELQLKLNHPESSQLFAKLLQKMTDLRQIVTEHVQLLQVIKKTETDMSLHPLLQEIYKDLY
In short: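 Stably transfected HEK293H cells (GeneBLAzer PPARg UAS-bla) were incubated with test substances for 17 h at 37C after a 5 h pre-incubation; beta-lactamase activity was then detected by FRET substrate fluorescence.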

[5] = target: Peroxisome proliferator-activated receptor gamma (Homo sapiens) (UniProt P37231); experiment: qHTS assay to identify small molecule antagonists of the peroxisome proliferator-activated receptor gamma (PPARg) signaling pathway (AID 743191; calls by dose curve; also: series mostly up to about 63 µM; nearly all actives have a fitted effect of over 30% in size)
In short: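 GeneBLAzer PPARg UAS-bla HEK293H cells, 5 h post-plating, exposed to compounds 17 h at 37C. LiveBLAzer B/G FRET substrate added for 1 h at room temperature; beta-lactamase reporter read by fluorescence intensity.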

[6] = qHTS assay to identify small molecule antagonists of the peroxisome proliferator-activated receptor gamma (PPARg) signaling pathway - cell viability counter screen (AID 743194); also: nearly all actives have a fitted effect of over 55% in size
In short: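 Cytotoxicity counter screen in PPARg-bla HEK293H cells, same wells as reporter assay. Compounds plus 50 nM rosiglitazone (final) for 17 h at 37 C, then viability read by CellTiter-Glo luminescence.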

[7] = qHTS assay for small molecule agonists of the antioxidant response element (ARE) signaling pathway (AID 743202; active = well fitted activation curve with a large enough effect in the signal ratio in the repeat runs, not every such curve was filed as active; the % refers to the signal ratio)
In short: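 Agonist mode reporter screen: HepG2 cells with ARE-controlled beta-lactamase are incubated with test compounds for 16 h at 37 C, and beta-lactamase activity is measured as fluorescence of cleaved B/G FRET substrate.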

[8] = qHTS assay for small molecule agonists of the antioxidant response element (ARE) signaling pathway - cell viability counter screen (AID 743203; calls by dose curve; also: nearly all actives have a fitted effect of over 55% in size)
In short: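 Cells (ARE-bla HepG2, 2,000/well) receive DMSO-dissolved compounds after a 5 hrs rest. Plates incubate 16 hrs at 37C/5% CO2. CellTiter-Glo luminescence is then recorded after 30 min at room temperature.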

[9] = qHTS assay for small molecule activators of the heat shock response signaling pathway - cell viability counter screen (AID 743209); also: nearly all actives have a fitted effect of over 50% in size
In short: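 Quantitative HTS format, Tox21 10K library. HeLa cells carrying an HSE-driven beta-lactamase reporter were treated 5 h at 37 C, then assessed for viability by CellTiter-Glo luminescence.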

[10] = qHTS assay for small molecule activators of the heat shock response signaling pathway (AID 743210; active = well fitted activation curve with a large enough effect in the signal ratio in the repeat runs, with a control signal flat, not every such curve was filed as active; the % refers to the signal ratio;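 also: HeLa cells with beta-lactamase reporter driven by heat shock elements; series mostly up to about 63 µM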)
In short: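 Quantitative high-throughput format using an engineered HeLa line in which heat shock response elements drive beta-lactamase; after 5 h with compound, cells received a B/G FRET substrate and fluorescence was read.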

[11] = qHTS assay to identify small molecule agonists of the peroxisome proliferator-activated receptor delta (PPARd) signaling pathway - cell viability counter screen (AID 743211); also: nearly all actives have a fitted effect of over 55% in size
In short: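 PPARd-bla HEK293H cells (UAS-beta-lactamase reporter) were treated with compounds for 17 h at 37 C. Viability was then read in the same wells by CellTiter-Glo luminescence after 30 min at room temperature.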

[12] = target: Bile acid receptor (Homo sapiens) (UniProt Q96RI1); experiment: qHTS assay to identify small molecule antagonists of the farnesoid-X-receptor (FXR) signaling pathway (AID 743217; active = well fitted inhibition curve with a large enough effect in the signal ratio in the repeat runs, not every such curve was filed as active; the % refers to the signal ratio)
Bile acid receptor (Homo sapiens), sequence (Q96RI1 whole entry, looked up): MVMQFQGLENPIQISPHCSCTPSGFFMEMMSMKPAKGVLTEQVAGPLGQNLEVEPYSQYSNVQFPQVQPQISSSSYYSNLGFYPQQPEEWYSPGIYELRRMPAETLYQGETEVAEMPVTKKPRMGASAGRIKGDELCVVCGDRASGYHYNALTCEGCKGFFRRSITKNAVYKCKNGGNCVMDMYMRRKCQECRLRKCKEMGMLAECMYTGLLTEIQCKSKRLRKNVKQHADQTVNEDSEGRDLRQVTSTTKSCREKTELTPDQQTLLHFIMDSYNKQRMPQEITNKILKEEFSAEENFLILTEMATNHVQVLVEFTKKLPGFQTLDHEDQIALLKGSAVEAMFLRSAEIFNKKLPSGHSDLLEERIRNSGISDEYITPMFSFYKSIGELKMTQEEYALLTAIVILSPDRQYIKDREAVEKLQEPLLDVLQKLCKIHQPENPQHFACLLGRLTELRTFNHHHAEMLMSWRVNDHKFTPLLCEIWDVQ
In short: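 Beta-lactamase reporter under UAS control in HEK 293T cells; compound exposure 16 h at 37 °C in the presence of chenodeoxycholic acid (50 uM final); signal from B/G FRET substrate after 2 h at room temperature.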

[13] = qHTS assay to identify small molecule agonists of the farnesoid-X-receptor (FXR) signaling pathway - cell viability counter screen (AID 743218); also: nearly all actives have a fitted effect of over 45% in size
In short: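 In GeneBLAzer FXR-UAS-bla HEK 293T cells, compounds act for 16 h at 37 C. Cell viability is then scored in the reporter wells by CellTiter-Glo, 30 min at RT, luminescence.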

[14] = target: Bile acid receptor (Homo sapiens) (UniProt Q96RI1); experiment: qHTS assay to identify small molecule agonists of the farnesoid-X-receptor (FXR) signaling pathway (AID 743220; active = well fitted activation curve with a large enough effect in the signal ratio in the repeat runs, not every such curve was filed as active; the % refers to the signal ratio)
In short: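 Beta-lactamase reporter under UAS control in GeneBLAzer FXR HEK 293T cells (5000/well) measured with LiveBLAzer FRET substrate after 2 h at room temperature. Compound exposure lasted 16 h at 37C.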

[15] = qHTS assay to identify small molecule antagonists of the farnesoid-X-receptor (FXR) signaling pathway - cell viability counter screen (AID 743221; active = well fitted cell-killing curve with a large enough effect in the repeat runs, not every such curve was filed as active; also: nearly all actives have a fitted effect of over 50% in size)
In short: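 FXR-UAS-bla HEK 293T cells were treated with test compounds plus chenodeoxycholic acid (50 uM final) for 16 h at 37 C. Cell viability in the same wells was then read as CellTiter-Glo luminescence after 30 min at room temperature.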

[16] = target: Vitamin D3 receptor (Homo sapiens) (UniProt P11473); experiment: qHTS assay to identify small molecule agonists of the vitamin D receptor (VDR) signaling pathway (AID 743222; calls by dose curve)
Vitamin D3 receptor (Homo sapiens), sequence (P11473 whole entry, looked up): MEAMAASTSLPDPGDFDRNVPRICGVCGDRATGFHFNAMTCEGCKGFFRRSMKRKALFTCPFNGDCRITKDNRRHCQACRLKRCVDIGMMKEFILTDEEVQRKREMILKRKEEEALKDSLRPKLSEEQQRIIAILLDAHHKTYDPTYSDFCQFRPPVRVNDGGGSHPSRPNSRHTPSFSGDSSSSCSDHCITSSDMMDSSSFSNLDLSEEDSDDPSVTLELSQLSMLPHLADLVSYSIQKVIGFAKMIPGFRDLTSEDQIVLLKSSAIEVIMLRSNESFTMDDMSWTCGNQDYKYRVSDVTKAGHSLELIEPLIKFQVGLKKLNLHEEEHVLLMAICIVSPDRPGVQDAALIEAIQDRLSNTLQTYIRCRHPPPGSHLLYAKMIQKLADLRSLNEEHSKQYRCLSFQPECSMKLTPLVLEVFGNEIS
In short: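 Agonist activity measured in VDR-bla reporter cells. Exposure 16 h, 37C, 5% CO2; detection by B/G FRET substrate, 2 h RT.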

[17] = target: Vitamin D3 receptor (Homo sapiens) (UniProt P11473); experiment: qHTS assay to identify small molecule antagonists of the vitamin D receptor (VDR) signaling pathway (AID 743223; active = well fitted inhibition curve with a large enough effect in the signal ratio in the repeat runs, not every such curve was filed as active; the % refers to the signal ratio)
In short: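 VDR-bla cells were plated, incubated 4 h at 37C, then given compound and 1alpha,25-dihydroxyvitamin D3 (3 nM final). After 16 h at 37C, LiveBLAzer B/G FRET substrate was added for 2 h at room temperature and fluorescence read.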

[18] = qHTS assay to identify small molecule antagonists of the peroxisome proliferator-activated receptor delta (PPARd) signaling pathway - cell viability counter screen (AID 743213); also: nearly all actives have a fitted effect of over 50% in size
In short: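 CellTiter-Glo was added to PPARd-bla HEK293H wells following 17 h compound treatment in the presence of 300 nM L165041. Luminescence was recorded after 30 min at room temperature.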

[19] = target: Peroxisome proliferator-activated receptor delta (Homo sapiens) (UniProt Q03181); experiment: qHTS assay to identify small molecule agonists of the peroxisome proliferator-activated receptor delta (PPARd) signaling pathway (AID 743212; calls by dose curve)
Peroxisome proliferator-activated receptor delta (Homo sapiens), sequence (Q03181 whole entry, looked up): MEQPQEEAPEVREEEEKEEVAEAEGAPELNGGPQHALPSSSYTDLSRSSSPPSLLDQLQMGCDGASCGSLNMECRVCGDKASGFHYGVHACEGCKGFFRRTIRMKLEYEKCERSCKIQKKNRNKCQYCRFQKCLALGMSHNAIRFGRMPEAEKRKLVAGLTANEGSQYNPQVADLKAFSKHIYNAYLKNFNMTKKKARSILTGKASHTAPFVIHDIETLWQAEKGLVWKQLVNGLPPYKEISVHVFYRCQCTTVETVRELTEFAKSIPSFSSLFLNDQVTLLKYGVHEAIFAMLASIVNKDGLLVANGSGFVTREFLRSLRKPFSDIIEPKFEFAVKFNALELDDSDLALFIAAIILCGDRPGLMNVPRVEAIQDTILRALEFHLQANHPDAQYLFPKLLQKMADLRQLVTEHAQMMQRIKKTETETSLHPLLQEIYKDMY
In short: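 Quantitative high-throughput agonist screen in a HEK293H beta-lactamase reporter line under UAS control. Compounds in DMSO, at 37 C. Fluorescence read after 2 h with FRET substrate at room temperature.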

[20] = target: Peroxisome proliferator-activated receptor delta (Homo sapiens) (UniProt Q03181); experiment: qHTS assay to identify small molecule antagonists of the peroxisome proliferator-activated receptor delta (PPARd) signaling pathway (AID 743215; active = well fitted inhibition curve with a large enough effect in the signal ratio in the repeat runs, not every such curve was filed as active; the % refers to the signal ratio;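 also: cells stimulated with agonist L165041 at 300 nM final during compound exposure; series mostly up to about 62 µM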)
In short: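 Antagonist-mode beta-lactamase reporter screen: HEK293H cells with UAS-bla under PPARd control, stimulated by 300 nM L165041 (final) alongside test compound for 17 h at 37 C, then FRET fluorescence after 2 h substrate incubation.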
% is scaled to controls: 0 for no effect and ±100 for the full control effect.

O=C(O)CC(=O)C(=O)O
inactive: Potency [1] | Potency [2] | Potency [3] | Potency [4] | Potency [5] | Potency [6] | Potency [7] | Potency [8] | Potency [9] | Potency [10] | Potency [11] | Potency [12] | Potency [13] | Potency [14] | Potency [15] | Potency [16] | outcome [17]

C[N+](C)(C)CCOC(=O)CCC(=O)OCC[N+](C)(C)C
inactive: Potency [1] | Potency [2] | Potency [3] | Potency [4] | Potency [5] | Potency [6] | Potency [7] | Potency [8] | Potency [9] | Potency [10] | Potency [15]

CCn1cc(C(=O)O)c(=O)c2cnc(N3CCNCC3)nc21
inactive: Potency [1] | Potency [2] | Potency [3] | Potency [4] | Potency [5] | Potency [6] | Potency [7] | Potency [8] | Potency [9] | Potency [10] | Potency [11] | Potency [18] | Potency [12] | Potency [13] | Potency [14] | Potency [15]

C/C(=C(\CCOP(=O)(O)O)SC(=O)c1ccccc1)N(C=O)Cc1cnc(C)nc1N
inactive: Potency [1] | Potency [2] | Potency [3] | Potency [4] | ratio activity, negative = inhibition [5] 3.86% [at 5.95 µM] | activity change, negative = cytotoxicity [6] 4.9% [at 5.95 µM] | activation [7] 14.1% [at 8.36 µM] | viability change, negative = cytotoxic [8] 8.52% [at 8.36 µM] | activity change, negative = cytotoxicity [9] -16.4% [at 5.95 µM] | activation [10] 1.29% [at 5.95 µM] | activation [19] -1.46% [at 5.95 µM] | viability change, negative = cytotoxic [18] 1.06% [at 6.26 µM] | ratio activity, negative = inhibition [20] 6.78% [at 6.26 µM] | viability change, negative = cytotoxic [13] 3.54% [at 5.95 µM] | activation [16] -0.529% [at 6.01 µM] | activity change, negative = inhibition [17] 2.53% [at 6.95 µM]

CCO[Si](CCCCl)(OCC)OCC
inactive: Potency [1] | Potency [2] | Potency [3] | Potency [4] | Potency [5] | Potency [6] | Potency [7] | Potency [8] | Potency [9] | Potency [18] | Potency [20] | Potency [13] | outcome [17]

CC1CCC(=O)C1=O (stereo not given)
inactive: Potency [1] | Potency [2] | Potency [3] | Potency [4] | Potency [5] | Potency [6] | Potency [7] | Potency [8] | Potency [9] | Potency [10] | Potency [19] | Potency [18] | Potency [20] | Potency [13] | Potency [14] | Potency [15] | Potency [16]

O=C1C(O)=C(O)C(=O)C(O)=C1O
inactive: Potency [1] | Potency [2] | Potency [3] | Potency [4] | Potency [5] | Potency [6] | Potency [7] | Potency [8] | Potency [9] | Potency [10] | Potency [11] | Potency [19] | Potency [20] | Potency [13] | Potency [14] | Potency [15] | Potency [16] | outcome [17]

OC(C#CCN1CCCC1)(c1ccccc1)c1ccccc1
inactive: Potency [1] | Potency [2] | Potency [3] | Potency [4] | Potency [5] | Potency [6] | Potency [7] | Potency [8] | Potency [9] | Potency [10] | Potency [11] | Potency [19] | Potency [18] | Potency [20] | Potency [12] | Potency [15] | Potency [16]
